# From PubChem BioAssay
# Values without a mark were called inactive. How the calls were made is not given here.
# Target: Pantothenate synthetase (Mycobacterium tuberculosis (strain ATCC 25618 / H37Rv)) (UniProt P9WIL5)
# Assay: Coupled enzyme confirmation of inhibitors against recombinant Mtb PanC (AID 375);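 further: 0% = full reaction with vehicle and 100% = no enzyme background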
# Conditions: coupled enzyme assay; at 10 µM, hits give high values
# Chain of Pantothenate synthetase (Mycobacterium tuberculosis (strain ATCC 25618 / H37Rv)) (P9WIL5 whole entry, looked up): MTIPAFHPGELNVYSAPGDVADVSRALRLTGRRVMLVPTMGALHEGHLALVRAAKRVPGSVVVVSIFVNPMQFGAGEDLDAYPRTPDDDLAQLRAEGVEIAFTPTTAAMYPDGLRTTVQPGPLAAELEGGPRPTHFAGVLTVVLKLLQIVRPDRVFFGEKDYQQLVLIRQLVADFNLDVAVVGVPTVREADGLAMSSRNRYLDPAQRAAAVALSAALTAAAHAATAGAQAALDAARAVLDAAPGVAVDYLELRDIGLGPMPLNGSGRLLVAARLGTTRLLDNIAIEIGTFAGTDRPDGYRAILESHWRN
row,Compound,inhibition
1,COc1ccc(NC(=O)CSc2nc3c(c(=O)n2-c2ccccc2OC)SCC3)cc1,3%
2,O=C(CCCn1c(=O)c2sccc2n(Cc2cc(=O)n3ccccc3n2)c1=O)NCc1ccco1,0%
3,COc1ccc(N2CCN(C(c3cccs3)C(C)NC(=O)c3ccco3)CC2)cc1 (stereo not given),0%
4,Cc1nc2ccccn2c1/C(O)=C1\C(=O)C(=O)N(CCN2CCOCC2)C1c1cccs1 (stereo not given),0%
5,CCN(C#N)c1nc(NC(C)C)nc(NC(C)C)n1,5%
6,CCOC(=O)c1csc(NC(=O)C2CCCCC2)n1,2%
7,CCCCN(CCCC)CCCOC(=O)c1ccc(N)cc1,0%
8,COc1ccccc1Cn1c(-c2ccco2)nc2nc3ccccc3nc21,0%
9,N#Cc1c(NC(=O)c2ccc(Br)o2)n(-c2ccccc2)c2nc3ccccc3nc12,2%
10,COc1ccc(-n2c(SCC(=O)Nc3ccc(C(=O)O)cc3)nnc2-c2cccs2)cc1,0%
11,CC(C)(C)NCC(O)c1cc(O)cc(O)c1 (stereo not given),0%
12,CCc1nnc(NC(=O)CSc2nnc(CSc3nc(C)cc(C)n3)n2CC)s1,1%
13,C/C(Nc1cccc(F)c1)=C(/C#N)C(N)=O,3%
14,COc1cccc(C(=O)OCn2nnc3ccccc3c2=O)c1,0%
15,O=C(CCCNS(=O)(=O)c1ccccc1)NCc1ccco1,0%
16,COc1oc(-c2ccccc2)nc1C(F)(F)F,0%
17,O=C(Nc1ccccc1)c1cnc2n(c1=O)CCS2,0%
18,COc1ccccc1N(CC(=O)NC1CCCC1)C(=O)CCC(=O)Nc1cc(C)on1,0%
19,CCC(c1nnc(SCC(=O)NCC2CCCO2)n1Cc1ccccc1)N(C)C (stereo not given),0%
20,CC1CCC(C(=O)NC(C(=O)NCCN2CCC(C)CC2)C(C)C)CC1 (stereo not given),0%

row,Compound,inhibition
1,COc1ccccc1NC(=O)CSc1nnc(-c2ccncc2)n1CC1CCCO1 (stereo not given),0%
2,COCCn1nnnc1C(c1cc2cc(C)cc(C)c2[nH]c1=O)N1CCN(c2ccccc2F)CC1 (stereo not given),2%
3,CC1CN(c2ccc(Oc3ccccc3)cc2)c2nc3c(c(=O)n(CC(N)=O)c(=O)n3C)n2C1 (stereo not given),3%
4,CCCCSc1nc(CCC)cc(=O)[nH]1,0%
5,C[C@]12CC[C@@H]3c4ccc(OS(=O)(=O)O)cc4CC[C@H]3[C@@H]1CCC2=O,0%
6,CCN(CC)C(c1ccc(C)cc1)c1nnnn1C1CCCCC1 (stereo not given),0%
7,CC(C)CN(C(=O)c1ccc(=O)n(C)n1)c1nc2ccccc2s1,0%
8,CC1(C)CC(=O)C(C=Nc2ccncc2)=C(O)C1,0%
9,COC(=O)Cc1cc(=O)n(-c2ccccc2)[nH]1,0%
10,O=C(O)C1C2C=CC3(CN(C4CCCC4)C(=O)C13)O2 (stereo not given),4%
11,C[C@]12CC[C@@H]3c4ccc(O)cc4CC[C@H]3[C@@H]1CCC2=O,6%
12,CCc1nnc(NC(=O)c2cc3c(s2)CCCCC3)s1,0%
13,CCN(CC)CCCNc1oc(-c2cccc(Cl)c2)nc1C#N,0%
14,COc1ccccc1C(=O)N1CCN(C(=O)c2ccncc2)CC1,0%
15,CCCCC(CC)C(=O)Nc1ccc(Cl)cn1 (stereo not given),8%
16,Cc1sc2ncn3ncnc3c2c1C,0%
17,COc1cc2[nH]c(=O)n(CCCCCC(=O)NCCCN3CCCC3=O)c(=O)c2cc1OC,0%
18,Cc1ccc(-c2cc3nc4c(c(=O)n3[nH]2)CCCC4)cc1,6%
19,COc1ccc(C2CC(c3ccc(OC)cc3)n3nc(N)nc3N2)cc1 (stereo not given),0%
20,O=C(Oc1cccc2cccnc12)c1cccc(-n2cnnn2)c1,0%
